CDC25B-CDK2 inh: primary biochemical HTRF screen for blockers of M-phase inducer phosphatase 2 binding to CDK2/cyclin A. P30305+P24941. HTRF CDC25B-CDK2/CyclinA binding, anti-His/anti-Flag; stronger effect = higher value. z-score (concentration not given with the values). 94,000 tested, 0.72% active. AID 1259370, 2018; in the data active = z-score above about 3.2
HIV TAR-Tat: TAR RNA-Tat peptide displacers, HIV-1, primary screen, biochemical, FRET, FAM/TAMRA-labeled Tat; AID 1259389, 2018; z-score (concentration not given with the values); 100,000 tested, 0.6% active; HIV-1 TAR RNA, Tat peptide displacement FRET; stronger effect = higher value; active = z-score of 3 or more in at least 2 runs
Numbers without * were called inactive; . = no result shown. Only some compounds are listed: those with a hit (about 0.93% of all), similar ones and a draw of the others.

SMILES | CDC25B-CDK2 inh | HIV TAR-Tat
CCN(CC)Cc1ccc(O)c2ncccc12 | 13* | 1.3
c1ccc(-n2nnnc2Oc2cccc(CNCc3cccnc3)c2)cc1 | . | 21*
Nc1ccc(O)c2c1C(=O)c1c(N)ccc(O)c1C2=O | -2.6 | .
CCCNC(=O)NCc1c(C)nn(C)c1C | . | 0.88
O=C(Oc1cc(O)cc2c1C[C@@H](OC(=O)c1cc(O)c(O)c(O)c1)[C@@H](c1cc(O)c(O)c(O)c1)O2)c1cc(O)c(O)c(O)c1 | . | 31*
O=C(O)c1ccc2c3c(ccc(C(=O)O)c13)C(=O)NC2=O | 1.3 | 0.75
O=C(Cn1cnc(S(=O)(=O)N2CCOCC2)c1)NCc1cccs1 | . | 0.08
NS(=O)(=O)c1ccc2nc(NC(=O)CSc3ccccc3)sc2c1 | . | 1.1
Cc1cc(-c2ccc(=O)[nH]n2)cc(S(=O)(=O)N(C)c2ccccc2)c1C | . | 1.6
COc1cc(C2CC(=O)N3CN(c4ccc(F)cc4)CSC3=C2C#N)ccc1O (configuration not stated) | 3.3* | 29*
COC(=O)c1ccc(N2CSC3=C(C#N)C(c4cccs4)CC(=O)N3C2)cc1 (configuration not stated) | -0.72 | 2.2
COc1ccc(Nc2nc(-c3ccccn3)cs2)cc1 | -1.8 | 1.6
O=C1CC(c2ccco2)Cc2[nH]c(=O)c(-c3nc(-c4cccc(Cl)c4)cs3)cc21 (configuration not stated) | 9.4 | 6.6
CCOC(=O)C1CCN(c2ccc([N+](=O)[O-])s2)CC1 | . | 3.5*
CCC1CN(C(=O)Nc2ccccc2Cl)c2ccccc2S1 (configuration not stated) | . | 0.53
Cn1cc(-c2cc3n(n2)CCC(=O)N3CC(=O)NCC2COCCO2)c2ccccc21 (configuration not stated) | . | 1.3
Cc1ccc(OCc2cc(=O)n3ccsc3n2)cc1C | -2.5 | -0.53
O=C(Nc1sc2c(c1C(=O)NCc1ccco1)CCCC2)c1csnn1 | 0.49 | 0.46
O=S(=O)(c1cccc2nonc12)N1CCCN(CCc2ccccc2)CC1 | 0.52 | .
CSc1nc(N)nc2sc3c(O)cc(=O)[nH]c3c12 | 6.5 | 11*
Cc1cc2nc(NC3=NCN(CCCN4CCOCC4)CN3)nc(C)c2cc1C | 0.99 | 0.9
Cc1cc(C)cc(NC(=O)CSc2nc(-c3ccccc3)nc3cc(=O)[nH]n23)c1 | . | 0.65
Cc1nn(-c2nc3ccccc3[nH]2)c2c1C(c1ccc(C(=O)O)cc1)CC(=O)N2 (configuration not stated) | . | 25*
CC1(C)CCc2cc(C3=C(O)/C(=C/c4ccc(O)c(CC(O)C(C)(C)O)c4)OC3=O)c(O)cc2O1 (configuration not stated) | . | 2
O=C(NCCC1=CCCCC1)[C@H](CSCc1ccccc1)N1Cc2ccccc2C1=O | -2.7 | 1.6
SMILES | CDC25B-CDK2 inh | HIV TAR-Tat
Cc1ccc(OCCSc2nnc(-c3ccc4c(c3)OCO4)o2)cc1 | -4.9 | 2.1
O=C(O)CCSc1cccc2cccc(C(=O)O)c12 | 11* | .
CC1(C)CC(=O)C2=C(C1)Nc1ccccc1NC2c1cccc2ccccc12 (configuration not stated) | 13* | .
CSc1ccc(CCNC(=O)Cn2ncn3c(cc4cc(F)ccc43)c2=O)cc1 | 2.8 | 0.39
Nc1ccc2nc(-c3ccc(O)cc3)[nH]c2c1 | 0.44 | .
COc1cccc(-c2nc3c(c(=O)[nH]2)Cc2cccc(OC)c2O3)c1O | 0.53 | 12*
Cc1ccc(NS(=O)(=O)c2ccc(-c3n[nH]c(C)c3C)s2)c(Br)c1 | . | 1.6
CCN(CCS(=O)(=O)N1CCNCC1)S(=O)(=O)c1ccc(Br)cc1 | . | 2.1
CCOc1c(Br)cc(CNc2ccc3[nH]c(=O)[nH]c3c2)cc1OC | 8.5* | -3.6
O=C(Cc1cccs1)Nc1ccc2[nH]c(=O)[nH]c2c1 | . | 1.2
O=C(NCc1cccc(Cl)c1)c1sc(=S)n2c1[nH]c(=O)c1ccccc12 | . | 2.9
O=C(NCc1ccco1)c1ccc2c(=O)[nH]c3c(C(=O)NCC4CCCO4)sc(=S)n3c2c1 (configuration not stated) | . | 4.7*
Cc1nn(CC(=O)NCCC(C)C)c(=O)c2cc3occc3n12 | -0.94 | 2.8
O=C1NC(NS(=O)(=O)c2ccccc2)(C(F)(F)F)C(=O)N1c1ccc(F)c(Cl)c1 (configuration not stated) | 18* | .
O=C(Nc1ccccc1Cl)c1cc2ccc3cccnc3c2[nH]1 | . | 0.91
O=C(O)c1ccc2c(c1)[C@@H]1C=CC[C@@H]1[C@H](c1cccc(Cl)c1)N2 | 0.38 | .
O=c1[nH]c2ccc(NCc3ccccn3)cc2[nH]1 | 13* | -6.5
CCOc1ccc(CN(CCc2ccc3c(c2)OCO3)Cc2cccnc2)cc1 | 16* | 0.9

Screening results deposited in PubChem BioAssay by Center for Chemical Genomics, University of Michigan.
